Assay results as given in PubChem BioAssay (NCATS).
Inconclusive results are not listed. Activity calls are given as the source filed them. Calls follow the shape of the dose curve; as a rule, active = well fitted curve in the direction sought with a large enough effect; inconclusive = small, poorly fitted or top-dose-only effect, or another doubt; inactive = no such curve, though single readings can be large; an effect the other way counts as inactive or inconclusive.

Tests used:
[1] = qHTS of pediatric cancer cell lines to identify multiple opportunities for drug repurposing: Primary screen for Saos-2 cells (AID 1347097); also: nearly all actives have a fitted effect of over 40% in size; also: potency is read from the fitted curve at half-maximal effect
Summary of the method: (§1)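 ATP-based luminescence (CellTiter-Glo) quantifies viability after a 48-hour exposure. Compounds are dosed across 8 or 11 final concentrations; DMSO and 2.3 µM bortezomib serve as controls.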

[2] = qHTS of pediatric cancer cell lines to identify multiple opportunities for drug repurposing: Primary screen for SK-N-SH cells (AID 1347098); also: nearly all actives have a fitted effect of over 65% in size; also: potency is read from the fitted curve at half-maximal effect
Summary of the method: (§2)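 Cells (500-1,000/well) rested 5 h, then received compounds for 48 h; metabolically active cells were measured by CellTiter-Glo luminescence. Final concentrations spanned up to 46 µM (MIPE, 11-point) or 0.59 nM-46 µM (NPC, 8-point) in primary screens, 11-point in follow-ups.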

[3] = qHTS of pediatric cancer cell lines to identify multiple opportunities for drug repurposing: Primary screen for NB1643 cells (AID 1347099); also: nearly all actives have a fitted effect of over 50% in size; also: potency is read from the fitted curve at half-maximal effect
Summary of the method: as §1

[4] = qHTS of pediatric cancer cell lines to identify multiple opportunities for drug repurposing: Primary screen for LAN-5 cells (AID 1347100); also: potency is read from the fitted curve at half-maximal effect
Summary of the method: as §2

[5] = qHTS of pediatric cancer cell lines to identify multiple opportunities for drug repurposing: Primary screen for BT-12 cells (AID 1347101); also: nearly all actives have a fitted effect of over 25% in size; also: potency is read from the fitted curve at half-maximal effect
Summary of the method: as §2

[6] = qHTS of pediatric cancer cell lines to identify multiple opportunities for drug repurposing: Primary screen for Rh18 cells (AID 1347102); also: nearly all actives have a fitted effect of over 65% in size; also: potency is read from the fitted curve at half-maximal effect
Summary of the method: as §2

[7] = qHTS of pediatric cancer cell lines to identify multiple opportunities for drug repurposing: Primary screen for OHS-50 cells (AID 1347103); also: nearly all actives have a fitted effect of over 40% in size; also: potency is read from the fitted curve at half-maximal effect
Summary of the method: as §2

[8] = qHTS of pediatric cancer cell lines to identify multiple opportunities for drug repurposing: Primary screen for RD cells (AID 1347104); also: nearly all actives have a fitted effect of over 55% in size; also: potency is read from the fitted curve at half-maximal effect
Summary of the method: as §1

[9] = qHTS of pediatric cancer cell lines to identify multiple opportunities for drug repurposing: Primary screen for MG 63 (6-TG R) cells (AID 1347105); also: nearly all actives have a fitted effect of over 50% in size
Summary of the method: as §1

[10] = qHTS of pediatric cancer cell lines to identify multiple opportunities for drug repurposing: Primary screen for control Hh wild type fibroblast cells (AID 1347106);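 also: series mostly up to about 46 µM; a drop in luminescence marks cytotoxicity and a rise apparent proliferation; nearly all actives have a fitted effect of over 55% in size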
Summary of the method: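 Viability after 48 h compound treatment at 37C, 500-1,000 cells/well, read as ATP luminescence with CellTiter-Glo. Primary screens used 11-point (MIPE, 0.78 nM-46 µM) or 8-point (NPC, 0.59 nM-46 µM) final concentrations; follow-up screens used 11-point dilutions.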

[11] = qHTS of pediatric cancer cell lines to identify multiple opportunities for drug repurposing: Primary screen for Rh30 cells (AID 1347107); also: series mostly up to about 46 µM; nearly all actives have a fitted effect of over 75% in size
Summary of the method: as §2

[12] = qHTS of pediatric cancer cell lines to identify multiple opportunities for drug repurposing: Primary screen for Rh41 cells (AID 1347108);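 also: series mostly up to about 46 µM; luminescence drop marks cytotoxic hits; nearly all actives have a fitted effect of over 70% in size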
Summary of the method: as §1

Measured: Potency

O=C(O)/C=C(\CC(=O)O)C(=O)O
inactive: [1] | [2] | [3] | [4] | [5] | [6] | [7] | [8] | [9] | [10] | [11]

COCCc1ccc(OCC2CO2)cc1 (configuration not stated)
inactive: [1] | [2] | [3] | [4] | [5] | [6] | [7] | [8] | [9] | [10] | [11] | [12]

C[C@@H]1C[C@H]2[C@@H]3CCC4=CC(=O)C=C[C@]4(C)[C@@]3(F)[C@@H](O)C[C@]2(C)[C@@]1(O)C(=O)COC(=O)c1ccncc1
inactive: [1] | [2] | [3] | [4] | [5] | [6] | [7] | [8] | [9] | [10] | [11] | [12]

CC(CCc1ccc2c(c1)OCO2)NN (configuration not stated)
inactive: [1] | [2] | [3] | [4] | [5] | [6] | [7] | [8] | [9] | [10] | [11] | [12]

NC(=O)NC1N=C([O][Al])NC1=O (configuration not stated)
inactive: [1] | [2] | [3] | [4] | [5] | [6] | [7] | [8] | [9] | [10] | [11] | [12]

COc1ccccc1N1CCN(CC(O)COc2cc(OC)c(OC)c(OC)c2)CC1 (configuration not stated)
inactive: [1] | [2] | [3] | [4] | [5] | [6] | [7] | [8] | [9] | [10] | [11]

CCCCCC[C@@H](CCC)C(=O)O
inactive: [1] | [2] | [3] | [4] | [5] | [6] | [7] | [8] | [9] | [10] | [11] | [12]

C/C(=C1\CCOC(=O)S1)N(C=O)Cc1cnc(C)nc1N
inactive: [1] | [2] | [3] | [4] | [5] | [6] | [7] | [8] | [9] | [10] | [11] | [12]

COc1ccc(/C(C)=C/C(=O)O)c(OC)c1
inactive: [1] | [2] | [3] | [4] | [5] | [6] | [7] | [8] | [9] | [10] | [11] | [12]

O=C(O)c1[nH]n(-c2ccc(S(=O)(=O)O)cc2)c(=O)c1N=Nc1ccc(S(=O)(=O)O)cc1
inactive: [1] | [2] | [3] | [4] | [5] | [6] | [7] | [8] | [9] | [10] | [11] | [12]

CSCC[C@H](NC(=O)[C@H](Cc1c[nH]c2ccccc12)NC(=O)CCNC(=O)OC(C)(C)C)C(=O)N[C@@H](CC(=O)O)C(=O)N[C@@H](Cc1ccccc1)C(N)=O
inactive: [1] | [2] | [3] | [4] | [5] | [6] | [7] | [8] | [9] | [10] | [11] | [12]

COC(=O)c1cc(Cl)ccc1OC
inactive: [1] | [2] | [3] | [4] | [5] | [6] | [7] | [8] | [9] | [10] | [11]

O=C(O)Cc1ccccc1Oc1ccc(Cl)cc1Cl
inactive: [1] | [2] | [3] | [4] | [5] | [6] | [7] | [8] | [9] | [10]

CCCCCCCCCCCCCC[N+](C)(C)C
active: [1] 16.8 µM | [2] 15.4 µM | [3] 23.7 µM | [4] 7.5 µM | [5] 3.89 µM | [6] 4.22 µM | [7] 3.09 µM | [8] 11.9 µM

Oc1ccccc1
inactive: [1] | [2] | [3] | [4] | [5] | [6] | [7] | [8] | [9] | [10] | [11] | [12]

CC1c2ccccc2CN1NC(=O)c1ccc(Cl)c(S(N)(=O)=O)c1 (configuration not stated)
inactive: [1] | [2] | [3] | [4] | [5] | [6] | [7] | [8] | [9] | [10] | [11]

CC(=O)CC/C=C(\C)CC/C=C(\C)CC/C=C(\C)CCC=C(C)C
inactive: [1] | [2] | [3] | [4] | [5] | [6] | [7] | [8] | [9] | [10] | [11]

Cc1c(N)cccc1C(F)(F)F
inactive: [1] | [2] | [3] | [4] | [5] | [6] | [7] | [8] | [9] | [10] | [11] | [12]

CCCCNc1ccc(C(=O)OCCN(CC)CC)cc1
inactive: [1] | [2] | [3] | [4] | [5] | [6] | [7] | [8] | [9] | [10] | [11] | [12]
